Screening results (PubChem)
Rows were chosen to be rich in hits. Some 21% of all compounds tested hit in one or more screens of this group.
FBPA Giardia inh = qHTS Assay for Inhibitors of Fructose-1,6-bisphosphate Aldolase from Giardia Lamblia | purified Giardia FBPA | AID 2451, 2010 | 290,000 tested, 0.71% active | Potency, µM (highest dose often 59.6 µM), without a hit: top-dose activity, negative = inhibition, actives largely listed as inhibitors; note: potency is the fitted concentration of half-maximal effect; % is set by controls: 0 for no effect and ±100 for the full control effect; nearly all actives have a fitted effect of over 55% in size
Target sequence (A8B2U2 whole entry, looked up): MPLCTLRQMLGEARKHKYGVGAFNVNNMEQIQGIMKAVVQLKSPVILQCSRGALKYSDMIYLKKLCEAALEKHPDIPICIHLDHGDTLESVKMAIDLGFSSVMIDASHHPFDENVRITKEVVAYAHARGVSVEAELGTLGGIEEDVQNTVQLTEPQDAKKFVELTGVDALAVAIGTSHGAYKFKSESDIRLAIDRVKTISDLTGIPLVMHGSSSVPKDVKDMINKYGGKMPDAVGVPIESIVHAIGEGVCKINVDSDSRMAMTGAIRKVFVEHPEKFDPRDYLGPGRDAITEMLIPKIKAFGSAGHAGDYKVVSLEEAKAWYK
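Giardia FBPA (40 nM reagent) was preincubated 10 min at RT with compound (up to 57.5 uM final), then substrate plus GAPDH/TPI/NAD/arsenate coupling system with diaphorase/resazurin was added; resorufin fluorescence (525/598 nm) was read after 20 min.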
Pf growth 48h = Primary qHTS for delayed death inhibitors of the malarial parasite plastid, 48 hour incubation | P. falciparum luciferase growth in erythrocytes, 48 h | Potency, µM (doses to about 28.7 µM), without a hit: top-dose activity change, negative = inhibition, actives largely listed as inhibitors | 310,000 tested, 5.9% active | AID 504832, 2011; note: potency is the fitted concentration of half-maximal effect; % is set by controls: 0 for no effect and ±100 for the full control effect
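First compound was added to culture medium, then infected red cells at 0.1% parasitemia and 2% hematocrit (final). After incubation at 37 C under 5% CO2, luciferase detection reagent was dispensed and light output recorded.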
NS1 function inh = qHTS Assay for Inhibitors of Influenza NS1 Protein Function; Potency, µM (titrated, usually from 46.1 µM), inactives show at the highest dose activity, positive = more growth; 270,000 tested, 0.4% active; calls by dose curve; note: potency is the fitted concentration of half-maximal effect; actives are rising curves; nearly all actives have a fitted effect of over 50% in size
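Growth recovery, yeast-based: influenza A NS1 expressed in S. cerevisiae causes slow growth, and suppressors are detected by OD600. The parent strain without NS1 is used as positive control.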
Pf growth 96h = Primary qHTS for delayed death inhibitors of the malarial parasite plastid, 96 hour incubation; P. falciparum luciferase reporter growth, 96 h; 320,000 tested, 6.9% active; Potency, µM (titrated, usually from 28.7 µM), for inactives: at the top dose activity change, negative = inhibition, actives largely listed as inhibitors; AID 504834, 2011; note: potency is the fitted concentration of half-maximal effect; % is set by controls: 0 for no effect and ±100 for the full control effect
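Cell-based qHTS: luciferase-tagged P. falciparum in erythrocytes (2% hematocrit, 0.05% parasitemia final) incubated with compounds for 96 hours, 37 C, 5% CO2; luciferase detection reagent then added and luminescence measured.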
Shiga inhibitor = A qHTS for Small Molecule Inhibitors of Shiga Toxin. Vero cells, Shiga toxin protein synthesis inhibition reporter. inhibition, % at 38.7 µM. 290,000 tested, 9.2% active; in the data active = inhibition mostly above about 28%, no sharp cut-off; inactive = mostly below about 43%; note: 0% is about no effect
CHX counter = Cycloheximide Counterscreen for Small Molecule Inhibitors of Shiga Toxin. cell reporter, cycloheximide protein synthesis inhibition counterscreen. max response, %. 300,000 tested, 12% active; in the data active = max response mostly above about 13%, no sharp cut-off; inactive = mostly below about 14%; note: read at 38.3 µM for the half of the compounds with a filed dose; 0% is about no effect
* = called active by the depositor; [ ] = remark or other dose. Unless noted, calls come from the whole dose curve; as a rule, active = well fitted curve in the direction sought with a large enough effect; inconclusive = small, poorly fitted or top-dose-only effect, or another doubt; inactive = no such curve, though single readings can be large; an effect the other way counts as inactive or inconclusive.

`COc1cccc(C(=O)Nc2nc(-c3ccccc3)c(-c3ccccc3)o2)c1` gave FBPA Giardia inh 8.7%, Pf growth 48h -23.6%, NS1 function inh -12.9%, Pf growth 96h -28.6%, Shiga inhibitor 13.3 and CHX counter 10.2.
`Cc1ccc(Nc2nc(C(=O)N3CCC(C(=O)N4CCN(C)CC4)CC3)cs2)cc1` gave FBPA Giardia inh -7.3%, Pf growth 48h 6.8%, NS1 function inh -8.3%, Shiga inhibitor 17.0 and CHX counter 19.1*.
Clc1ccc(SCc2cc(-c3ccccc3)no2)cc1 was read as FBPA Giardia inh 0.4%, Pf growth 48h inconclusive, NS1 function inh 1.7%, Pf growth 96h -38.2%, Shiga inhibitor 2.4 and CHX counter 0.5.
Screening FC(F)(F)c1cccc(-n2cc(-c3ccccc3)[nH]c2=S)c1 returned FBPA Giardia inh 11.8%, Pf growth 48h 11.7µM*, NS1 function inh inconclusive, Pf growth 96h 133.6%, Shiga inhibitor 19.9 and CHX counter 8.7.
`C[C@]1(C(=O)NCC2CC2)C=C[C@@H](Cc2ccccc2)N1C(=O)c1ccccc1` gave FBPA Giardia inh 3.0%.
For O=C(NCCN1CCN(C(=O)Nc2ccccc2)CC1)Nc1ccccc1 the results were FBPA Giardia inh -1.8%, NS1 function inh -2.3%, Pf growth 96h 5.22µM*, Shiga inhibitor -12.5 and CHX counter -5.8.
Screening Clc1ccc(SCCn2ccnc2)cc1 returned FBPA Giardia inh -18.5%, Pf growth 48h -17.1%, NS1 function inh -9.7%, Pf growth 96h 13.1µM*, Shiga inhibitor 9.9 and CHX counter -1.8.
For COc1ccccc1N1CCN(C(=O)/C=C/c2ccc(C)cc2)CC1 the results were FBPA Giardia inh -9.1%, Pf growth 48h -1.4%, NS1 function inh -19.1%, Pf growth 96h 11.8%, Shiga inhibitor 3.5 and CHX counter 4.8.
Screening O=C(COC(=O)CCCOc1ccccc1)NC1CCS(=O)(=O)C1 (stereo not given) returned Pf growth 48h 13.7% and Pf growth 96h 15.5%.
CC(=O)N1N=C(c2ccco2)CC1c1ccc(Cl)o1 (stereo not given) was read as FBPA Giardia inh -9.2%, Pf growth 48h 23.8%, NS1 function inh 1.0%, Pf growth 96h 0.1%, Shiga inhibitor 3.5 and CHX counter -0.4.
Screening O=C(Nc1ccccc1F)c1coc(=O)c(Br)c1 returned FBPA Giardia inh 2.5%, Pf growth 48h -9.1%, Pf growth 96h 0.5%, Shiga inhibitor active and CHX counter 51.0*.
For CCOc1cccc(/C=C2\NC(=S)N(c3ccccc3)C2=O)c1O the results were FBPA Giardia inh inconclusive, Pf growth 48h 115.5%, NS1 function inh -14.4%, Pf growth 96h 128.1%, Shiga inhibitor 55.3* and CHX counter 42.0*.
CN(C)C(=O)C1CCN(Cc2c[nH]c3ccccc23)CC1 was read as NS1 function inh 2.8%.
Screening COc1cc(OC)c(OC)cc1CNC(=O)c1cc(=O)[nH]c2ccccc12 returned FBPA Giardia inh -5.6%, Pf growth 48h 4.0%, NS1 function inh -0.8%, Pf growth 96h 0.4%, Shiga inhibitor -1.4 and CHX counter -3.6.
`COc1ccc(CCNCc2ccc(F)cc2)cc1OC` gave FBPA Giardia inh 1.5%, Pf growth 48h 9.0%, NS1 function inh 3.4%, Shiga inhibitor -8.1 and CHX counter -4.0.
`CC1CCCN(CCCNC(=O)C2CC(=O)N(CCc3ccccc3)C2)C1` (stereo not given) gave FBPA Giardia inh 8.4%, Pf growth 48h -6.8%, NS1 function inh -4.3%, Pf growth 96h 14.7µM*, Shiga inhibitor -12.8 and CHX counter 5.8.
O=C(COc1cccc2cccnc12)Nc1ccccc1 was read as FBPA Giardia inh 1.4%, Pf growth 48h 118.5%, Pf growth 96h -9.9%, Shiga inhibitor 56.0 and CHX counter 34.3*.
Screening CC(=O)Nc1ccc(C2=NNC(=NCC3CCCO3)SC2)cc1 (stereo not given) returned FBPA Giardia inh -6.5%, Pf growth 48h 2.9%, NS1 function inh 14.0%, Pf growth 96h -45.2%, Shiga inhibitor 59.8 and CHX counter -0.8.
Screening Cc1ccccc1-c1cn(-c2ccccc2)c(=S)[nH]1 returned FBPA Giardia inh inconclusive, Pf growth 48h inconclusive, NS1 function inh -2.2%, Pf growth 96h inconclusive, Shiga inhibitor 5.6 and CHX counter -4.1.
`CCOC(=O)c1sc(NC(=O)C2CCC2)cc1C` gave FBPA Giardia inh -9.6%, Pf growth 48h 36.7%, Pf growth 96h inconclusive, Shiga inhibitor 115.5* and CHX counter 27.7*.
`CCOC(=O)c1ccccc1NC(=O)CN(c1ccccc1)S(=O)(=O)N(C)C` gave FBPA Giardia inh 3.3%, Pf growth 48h 3.29µM*, NS1 function inh -37.2%, Shiga inhibitor 19.2 and CHX counter 11.1.
O=S(=O)(c1ccc2ccccc2c1)N1CCC(c2nc(-c3ccncc3)no2)CC1 was read as FBPA Giardia inh -2.9%, Pf growth 48h 13.1µM*, NS1 function inh 11.6%, Pf growth 96h inconclusive, Shiga inhibitor -1.4 and CHX counter -2.1.
`CNC(=S)SCCOc1ccccc1C` gave FBPA Giardia inh -8.9%, Pf growth 48h 13.3%, NS1 function inh -2.3%, Pf growth 96h inconclusive, Shiga inhibitor 16.7 and CHX counter 9.9.
`COc1ccc(C(=O)Nc2cccc(NC(C)=O)c2)cc1OC` gave FBPA Giardia inh -4.3%, Pf growth 48h 22.9%, NS1 function inh 1.9%, Pf growth 96h inconclusive, Shiga inhibitor -13.6 and CHX counter -2.1.
CCCCn1c(/C=N/Nc2nc3ccccc3[nH]2)nc2ccccc21 was read as FBPA Giardia inh 26.0%, Pf growth 48h 1.85µM*, NS1 function inh -41.8%, Pf growth 96h inconclusive, Shiga inhibitor 10.6 and CHX counter 2.5.
Screening COc1ccc(-c2cc(C)no2)cc1S(=O)(=O)N1CC(=O)Nc2ccccc21 returned FBPA Giardia inh -7.9%, Pf growth 48h inconclusive, NS1 function inh 4.4%, Pf growth 96h -25.5%, Shiga inhibitor -2.6 and CHX counter -2.5.
`COc1ccc(CCNC(=O)Cn2cccc2C(=O)c2ccccc2C)cc1OC` gave FBPA Giardia inh 1.5%, Pf growth 48h -27.4%, NS1 function inh -8.9%, Pf growth 96h 9.28µM*, Shiga inhibitor -12.2 and CHX counter 0.8.
